Source: PubChem BioAssay
SW480 rerep: A quantitative high throughput screen for small molecules that induce DNA re-replication in SW480 colon adenocarcinoma cells | 340,000 compounds, 1.8% hits | Potency, µM (top dose mostly 46.1 µM), for inactives: at the top dose re-replication activation, usual class: activators | AID 624297, 2012 | SW480 DNA re-replication, Hoechst DNA content imaging, 48 h; note: % of control where 0% means no effect; nearly all actives have a fitted effect of over 55% in size
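DNA re-replication was detected as more nuclei of elevated Hoechst intensity after 48 hr exposure to compound (23 nL pinned per well of 250 cells).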
KB-3-1 cytotox: qHTS assay for MDR1-selective chemotherapeutics: Primary screen using the parental adenocarcinoma cell KB-3-1. KB-3-1 viability, CellTiter-Glo ATP luminescence, 72 h. Potency, µM (series often up to 46.1 µM), actives largely listed as cytotoxic. 400,000 compounds, 1.4% hits. AID 1347075, 2019; note: % is set by controls: 0 for no effect and ±100 for the full control effect; nearly all actives have a fitted effect of over 60% in size
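Screening of KB-3-1 cells (DMEM, 10% FBS, phenol-red free) ran from lowest to highest compound concentration; after 72 h at 37 °C viability was read luminescently and curves fitted.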
MCF10A rereplic: A quantitative high throughput screen for small molecules that induce DNA re-replication in MCF 10a normal breast cells. Potency, µM (titrated, usually from 46.1 µM), for inactives: top-dose activity, positive = re-replication, usual class: activators. 350,000 compounds, 2.9% hits. MCF 10A DNA re-replication, Hoechst nuclear intensity, 48 h; note: % of control where 0% means no effect; nearly all actives have a fitted effect of over 50% in size
KB-V1 MDR tox: qHTS assay for MDR1-selective chemotherapeutics: Primary screen using the drug-selected MDR subline cells KB-V1; KB-V1 MDR cells viability, CellTiter-Glo, 72 h; Potency, µM (doses to about 46.1 µM), actives largely listed as cytotoxic; 400,000 compounds, 3.4% hits; note: % is set by controls: 0 for no effect and ±100 for the full control effect; nearly all actives have a fitted effect of over 60% in size
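Luminescent ATP read-out (CellTiter-Glo, 10 min) measures survival of drug-selected KB-V1 MDR cells after 72 h, 37 degrees C compound exposure. Medium: phenol-red-free DMEM, 10% FBS. Values from fitted concentration-response curves.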
HT1080 IDH1KD tx: qHTS for induction of synthetic lethality in tumor cells producing 2HG: qHTS for the HT-1080-IDH1KD cell line; HT-1080 IDH1 knockdown viability, ATP luminescence, 48 h; Potency, µM (highest dose often 46.1 µM), inactives show at the top dose activity, negative = toxicity, usual class: cytotoxic; 360,000 compounds, 2% hits; AID 686971, 2013;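 note: 0% = DMSO wells and -100% = cell-free medium wells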
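HT-1080-IDH1KD cells (IDH1 knocked down), 750/well in RPMI with 5% FBS, treated with compound 48 h at 37 degrees C. Viability by CellTiter-Glo luminescence, normalised to DMSO and no-cell wells; concentration-response curves classed.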
HT1080-NT tox: qHTS for induction of synthetic lethality in tumor cells producing 2HG: qHTS for the HT-1080-NT fibrosarcoma cell line; Potency, µM (titrated, usually from 46.1 µM), for inactives: at the highest dose activity, negative = less viability, hits mostly cytotoxic; 360,000 compounds, 1.6% hits; HT-1080-NT fibrosarcoma viability, CellTiter-Glo ATP luminescence, 48 h;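 note: NT is the 2HG producing partner of a matched IDH1 knockdown line; 0% = DMSO-treated cells and -100% = media-only wells without cells; nearly all actives have a fitted effect of over 55% in size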
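HT-1080-NT; 750 cells/well; 5% FBS RPMI; 48 h compound, 37 degrees C; CellTiter-Glo luminescence; curve fitting and curve-class assignment.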
Starred values were filed as active, the others as inactive; i = inactive; ? = inconclusive; · = no result shown; ! = repeats disagree; [ ] = remark or other dose. Only some compounds are listed: those with a hit (about 7.9% of all), similar ones and a draw of the others. Calls come from the whole dose curve; as a rule, active = well fitted curve in the direction sought with a large enough effect; inconclusive = small, poorly fitted or top-dose-only effect, or another doubt; inactive = no such curve, though single readings can be large; an effect the other way counts as inactive or inconclusive. Potency is the fitted concentration of half-maximal effect.

SMILES | SW480 rerep | KB-3-1 cytotox | MCF10A rereplic | KB-V1 MDR tox | HT1080 IDH1KD tx | HT1080-NT tox
ClC1=C(Cl)C(Cl)=C(Cl)C1=C/C=C/c1ccccc1 | ? | 4.61µM* | 3.66µM* | 4.11µM* | -16.1% | -8.6%
OCC(O)[C@H]1O[C@@H]2O[C@H](C(Cl)(Cl)Cl)O[C@@H]2[C@H]1O (some centres undefined) | -0.1% | · | -5.1% | · | · | ·
CCCc1c(-c2ccccc2F)ncn1CCc1ccccc1OC | · | ? | · | 16.4µM* | ? | ?
CC(C)[C@H]1CC2C3CC=C4C[C@@H](O)CC[C@]4(C)C3CC[C@]2(C)[C@H]1O (some centres undefined) | ? | i | 18.4µM* | i | -1.1% | 1.1%
CC1(C(=O)O)CCCC2(C)c3cc(O)ccc3CCC12 (centres undefined) | -13.2% | i | 18.4µM* | i | -4.0% | -2.0%
BrCCc1ccccc1 | -80.1% | i | 19.8% | i | · | ·
CC(C)COP(=O)(OCC(C)C)C(Nc1ccccc1)c1ccccc1 (centres undefined) | -74.9% | i | ? | ? | ? | 18.4µM*
C[C@H]1C=CC(=O)O[C@H]1c1ccccc1 | -7.0%[9.22 µM] | 20.6µM* | ? | ? | -20.2% | -25.1%
O=C1NC2C(=CC(O)C(O)C2O)c2cc3c(cc21)OCO3 (centres undefined) | 22.6% | 3.26µM* | ? | 2.31µM* | 1.16µM* | ?
C[C@]12CC[C@H]3[C@@H](CC=C4C[C@@H](O)CC[C@@]43C)[C@@H]1CC[C@@H]2O | -2.6% | · | 2.1% | · | · | ·
CCOc1ccc(-c2c(C)n(-c3ccc(OCC)cc3)c3[n+]2CCCCC3)cc1 | ? | 1.64µM* | ? | i | ? | 14.6µM*
O=C1c2ccccc2-c2cccc3cccc1c23 | -7.6% | i | 8.5% | i | 0.6% | 16.8%
O=c1[nH]c2ccccc2n1C1CCN(C(c2ccccc2OC(F)(F)F)c2nnnn2-c2ccc3c(c2)OCCO3)CC1 (centres undefined) | · | ? | · | ? | 23.1µM* | ?
O=C(Nc1ccccc1)c1c(O)c2c(n(Cc3ccco3)c1=O)CCCC2 | -3.8% | ? | 2.4% | i | 10.3% | 12.9%
COC(=O)[C@@]1(C)CC[C@]2(C)CC[C@@]3(C)C(=CC(=O)C4[C@@]5(C)CC[C@H](O)C(C)(C)[C@@H]5CC[C@]43C)[C@H]2C1 (some centres undefined) | -72.3% | i | 2.5% | ? | 6.4% | 11.8%
O=[N+]([O-])c1ccc(N2CCCC2)cc1N/N=C1\CN2CCC1CC2 | 23.1µM* | i | 1.4% | 20.6µM* | 23.3% | 14.4%
Nc1ccc2ccc3cccc[n+]3c2c1 | 2.91µM* | ? | 1.2% | i | -18.7% | -17.6%
COc1ccc(C(C)=O)cc1COC(=O)c1ccc2ccccc2n1 | 2.2% | i | -35.4% | i | 4.6% | 8.6%
COc1ccc2c3c1OC1C(=O)CC[C@@]4(O)[C@@H](C2)N(C)CC[C@]314 (some centres undefined) | ? | ? | ? | i | 20.6µM* | ?
CN1C[C@H](C(=O)N[C@]2(C)O[C@@]3(O)C4CCCN4C(=O)[C@H](Cc4ccccc4)N3C2=O)C[C@@H]2c3cccc4[nH]cc(c34)C[C@H]21 (some centres undefined) | 0.9%[4.21 µM] | · | 4.3% | · | · | ·
